Compound activity (PubChem)
MLL AF4-AF9 inh – blocks AF4 peptide binding to human AF9; 0.47% of 350,000 active; AlphaScreen, biotin-AF4 peptide binding to FLAG-AF9; inhibition, % at 10 µM; P42568; AID 651704;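 active = every replicate reaching a set inhibition limit, whatever the replicate mean, cut at about 25% in these data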;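 note: 0% = plate neutral control median and 100% = total signal loss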
Casp6 inh – inhibitors of human caspase-6; AID 686996; 0.53% of 350,000 active; purified caspase-6, Z-VEID-R110 cleavage fluorescence; inhibition, % at 12.5 µM;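 active = mean inhibition across replicates at least about 35%, with every replicate also reaching that limit, limit read from the data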;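 note: 0% = median of neutral control wells and 100% = no fluorescence left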
miR-122 sensor – blocks miR-122 activity in Huh7 sensor cells; Huh7 miR-122 Renilla luciferase sensor, 48 h; neutral wells = 0, positive control = 100; activation (reporter increase), % at 12.5 µM; 0.3% of 340,000 active; AID 602342;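 active = mean replicate activation score at least 90 and every replicate individually at or above 90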;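 note: higher luciferase means less miR-122 activity so hits act as miR-122 inhibitors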
RAD52 anneal inh – inhibitors of human RAD52 DNA annealing; recombinant RAD52 DNA annealing, FRET fluorescence; inhibition, % at 18.7 µM; 0.46% of 360,000 active; AID 651710;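 active = every replicate showing at least 50% inhibition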
Target sequence (P43351 whole entry, looked up): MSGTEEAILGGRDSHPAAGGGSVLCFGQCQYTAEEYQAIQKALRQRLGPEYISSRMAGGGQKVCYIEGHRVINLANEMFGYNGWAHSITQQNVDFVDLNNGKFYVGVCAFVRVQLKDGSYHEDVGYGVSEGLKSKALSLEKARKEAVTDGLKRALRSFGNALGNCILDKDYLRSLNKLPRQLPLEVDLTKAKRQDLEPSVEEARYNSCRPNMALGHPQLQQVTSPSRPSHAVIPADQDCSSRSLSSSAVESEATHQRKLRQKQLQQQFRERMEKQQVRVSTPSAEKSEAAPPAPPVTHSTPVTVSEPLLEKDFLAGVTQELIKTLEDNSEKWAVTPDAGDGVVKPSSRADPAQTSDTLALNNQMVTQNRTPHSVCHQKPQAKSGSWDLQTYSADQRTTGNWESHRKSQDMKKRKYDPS
NSD2 HMT inh – inhibitors of human histone methyltransferase NSD2; inhibition, % at 12.5 µM; 0.54% of 310,000 active; AID 743445; NSD2 peptide methylation, AlphaScreen, 120 min; O96028; in the data active = inhibition above about 50%
Alpha artifact – interferes with AlphaScreen signal, flagging NSD2 false positives | shares compounds with NSD2 HMT inh | AlphaScreen artifact counterscreen, preloaded methylated H4 peptide | AC35, µM (series often up to 10 µM), for inactives: at the highest dose activity change, negative = signal loss | 9.4% of 1,500 active; call rule not given here
Active calls of the source: *; i = inactive; nt = no result given; [ ] = remark or other dose. Rows were chosen to be rich in hits. Some 1.5% of all compounds tested hit in one or more screens of this group.

SMILES	MLL AF4-AF9 inh	Casp6 inh	miR-122 sensor	RAD52 anneal inh	NSD2 HMT inh	Alpha artifact
CC(/C=C1\SC(=S)N(NS(=O)(=O)c2ccc(C)cc2)C1=O)=C\c1ccccc1	-2	0	0	-8	73*	-11%
C[C@@H]1CCCCO[C@@H](CN(C)Cc2ccc(C(F)(F)F)cc2)[C@H](C)CN([C@@H](C)CO)C(=O)c2cc(NC(=O)c3ccccc3)ccc2O1	-1	-2	-21[16.7 µM]	-29	nt	nt
Cc1cc(OCC(=O)Nc2ccccc2N2CCCCC2)ccc1C(C)C	0	-4	nt	-30	77*	-1%
COc1ccc(S(=O)(=O)N(C)C[C@@H]2Oc3ccc(NC(=O)Nc4ccccc4)cc3CC(=O)N([C@H](C)CO)C[C@H]2C)cc1	2	-1	1[16.7 µM]	-7	nt	nt
Cc1ccccc1-c1cnc2c(c1)C(=O)N([C@@H](C)CO)C[C@H](C)[C@H](CN(C)C(=O)CN(C)C)O2	-3	-1	3[16.7 µM]	-11	nt	nt
COc1ccc2nc(C)cc(SCC(=O)N/N=C/c3ccc(O)c(O)c3)c2c1	4	8	nt	-9	66*	-13%
CCOc1ccc(N2CC(C(=O)NCCc3c[nH]c4ccc(OC)cc34)CC2=O)cc1 (configuration not stated)	-10	0	-3	-19	88*	-3%
O=C1Nc2ccc(S(=O)(=O)NCc3ccco3)c3cccc1c23	nt	nt	16	nt	135*	-2%
CCc1ccccc1NS(=O)(=O)c1ccc(OC)c2ncccc12	-6	9	84	-5	-5	nt
Cn1c(/C=N/Nc2nc3ccccc3[nH]2)nc2ccccc21	14	1	nt	-4	4	nt
CN1[C@@H]2Cn3c(ccc(-c4ccc(F)cc4)c3=O)[C@H]1[C@@H](C(=O)Nc1nccs1)[C@@H]2CO	-2	2	2[16.7 µM]	1	nt	nt
O=C(O)CN1C(=O)/C(=C\c2cc(Br)ccc2OCc2ccc(F)cc2)SC1=S	-7	39*	nt	-29	104*	-11%
CN1C(=O)c2cc(NC(=O)c3ccc(F)cc3)ccc2OC[C@@H]2O[C@@H](CC(=O)N3CCOCC3)CC[C@H]21	0	-1	7[16.7 µM]	0	nt	nt
Cc1cc(=O)[nH]c(SCC(=O)Nc2cccc3ccccc23)c1C#N	3	9	-2	-30	-1	nt
C=CCC1CCCCC1=C(C#N)c1ccccc1 (configuration not stated)	-3	-3	-2	-13	53*	-5%
COCCNc1ncnc2c1cnn2-c1ccc(Cl)cc1	nt	nt	-14	nt	-2	nt
Cc1noc(C)c1NC(=O)Nc1ccc2c(c1)C(=O)N([C@@H](C)CO)C[C@@H](C)[C@H](CN(C)C(=O)Nc1cccc3ccccc13)OCCCC[C@@H](C)O2	nt	nt	-15[16.7 µM]	nt	nt	nt
CC(NC(=O)Cc1ccccc1)c1ccccc1 (configuration not stated)	-4	-3	-1	3	-3	nt
CSC1=NSC2=NC(=O)/C(=C\c3coc4ccccc4c3=O)C(=N)N12	-7	7	nt	i	74*	1%
N#Cc1nc(COc2ccccc2)oc1N1CCN(Cc2ccccc2)CC1	nt	nt	-5	nt	3	nt
C[C@H](CO)N1C[C@H](C)[C@@H](CN(C)S(=O)(=O)c2cn(C)cn2)OCCCC[C@H](C)Oc2ccc(NC(=O)Nc3ccc(C(F)(F)F)cc3)cc2C1=O	nt	nt	-12[16.7 µM]	nt	nt	nt
O=C(C1CCC1)N1CC2(C1)[C@H](c1ccccc1)[C@@H](CO)N2CC1CCCC1	-2	1	nt	-6	nt	nt
CC(Nc1cccc2ccccc12)C(=O)N/N=C/c1ccccn1 (configuration not stated)	nt	nt	14	nt	132*	-8%
COc1cc(/C=N/NC(=O)c2ccncc2)c([N+](=O)[O-])cc1OC	-4	1	nt	-7	3	nt
CCOC(=O)N1CCN(C2=Nc3cccc4cccc2c34)CC1	nt	nt	3	nt	71*	-4%
SMILES	MLL AF4-AF9 inh	Casp6 inh	miR-122 sensor	RAD52 anneal inh	NSD2 HMT inh	Alpha artifact
CN(C)S(=O)(=O)n1cc(/C=C(\NC(=O)c2ccccc2)C(=O)NCCCn2ccnc2)c2ccccc21	9	nt	30	-27	10	nt
CN1CCCCCC1=Nc1ccc([N+](=O)[O-])cc1	-3	-3	nt	1	57*	-2%
C[C@@H]1CN([C@@H](C)CO)S(=O)(=O)c2ccc(C#Cc3ccc(F)cc3)cc2O[C@@H]1CN(C)C(=O)CN(C)C	12	1	-15[16.7 µM]	50	nt	nt
COc1cc(/C=C2\C(=O)ON=C2c2ccccc2)cc(Cl)c1O	1	1	2	-391	64*	-6%
COc1ccc(C(=O)Nc2ccc3[nH]ccc3c2)cc1OC	0	1	3	-11	51*	5%
O=C(C[C@@H]1C[C@H]2c3cc(NC(=O)C4CCC4)ccc3O[C@H]2[C@H](CO)O1)NCc1ccccn1	-2	0	-2[16.7 µM]	-20	nt	nt
